In PubChem BioAssay:
Several values for one entry are separate records, joined by “and”; a condition that tells them apart may be missing. Equal entries are not always repeated. Activity calls are given as the source filed them. Unless noted, no rule for the calls is given here.

Tests used:
[1] = system: Wnt5a (protein binding on small-molecule microarray); test: small molecules binding Wnt5a protein – biophysical, small-molecule microarray, 635/667 nm fluorescence, primary screen (AID 1142); conditions: 635 nm fluorescence, higher = more signal;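 also: fluorescence read at 667 nm with signal to noise per printed feature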
[2] = ATP-based viability of Huh7 replicon cells – cell-based, CellTiter-Glo luminescence, basal, 48 h, cytotoxicity control for HCV replication inhibitor project, primary screen (AID 1143); conditions: higher = more signal, called active from +8 up or from −8 down;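 also: Huh7 hepatoma cells carrying a hepatitis C replication reporter with no stimulus; test concentration not given here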
[3] = basal CRE-LacZ reporter activity in PC12 – cell-based, unstimulated, primary screen (AID 1145); conditions: no forskolin, luminescence, 4.5 h, higher = more signal, called active from +8 up or from −8 down
[4] = forskolin-driven CRE-LacZ activity in PC12 – cell-based, CRE-LacZ reporter, forskolin-stimulated, primary screen (AID 1146); conditions: luminescence, 4.5 h, higher = more signal, called active from +8 up or from −8 down;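 also: PC12 cells with 6xCRE LacZ reporter stimulated by forskolin 10 µM; beta-galactosidase reporter signal reflecting CREB driven transcription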
[5] = target: Streptavidin (Streptomyces avidinii) (UniProt P22629); test: compounds binding control protein streptavidin – biophysical, small-molecule microarray, 635/667 nm fluorescence, artefact control for SMM compound annotation, primary screen (AID 1147); conditions: higher = more signal;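 also: signal reflects streptavidin binding to arrayed compounds as a control protein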
Streptavidin (Streptomyces avidinii), sequence (P22629 whole entry, looked up): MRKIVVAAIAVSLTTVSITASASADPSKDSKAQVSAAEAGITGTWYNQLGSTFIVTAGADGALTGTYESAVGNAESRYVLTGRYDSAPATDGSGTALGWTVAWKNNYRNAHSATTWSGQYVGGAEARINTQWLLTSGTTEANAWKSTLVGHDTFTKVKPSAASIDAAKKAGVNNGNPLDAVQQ

[6] = probe aInhba binding on compound microarray – biochemical, small-molecule microarray, 635/667 nm fluorescence, primary screen (AID 1148); conditions: higher = more signal;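 also: score merges 667nm spot fluorescence with signal-to-noise for antibody binding to printed compounds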
Torsin-1A (Homo sapiens) [7] = target: Torsin-1A (Homo sapiens) (UniProt O14656); test: TOR1A wild-type binding on microarray – cell lysate, small-molecule microarray, lysate, 635/667 nm, primary screen (AID 1149); conditions: COS7 hTOR1A-WT lysate, 635 nm fluorescence, higher = more signal
Torsin-1A (Homo sapiens), sequence (O14656 whole entry, looked up): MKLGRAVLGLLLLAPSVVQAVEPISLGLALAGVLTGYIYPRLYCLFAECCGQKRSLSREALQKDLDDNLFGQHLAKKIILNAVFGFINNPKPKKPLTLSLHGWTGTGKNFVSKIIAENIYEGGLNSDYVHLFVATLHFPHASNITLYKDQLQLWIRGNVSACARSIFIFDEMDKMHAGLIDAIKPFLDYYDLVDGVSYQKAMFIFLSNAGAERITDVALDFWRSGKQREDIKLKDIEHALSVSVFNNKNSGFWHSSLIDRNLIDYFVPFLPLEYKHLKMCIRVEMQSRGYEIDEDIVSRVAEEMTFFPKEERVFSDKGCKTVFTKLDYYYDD

Torsin-1A (Homo sapiens) [8] = target: Torsin-1A (Homo sapiens) (UniProt O14656); test: torsin A mutant lysate binding on microarrays – cell lysate, small-molecule microarray, COS7 lysate, 635/667 nm fluorescence, primary screen (AID 1150); conditions: COS7 hTOR1A mutant lysate, 635 nm fluorescence, higher = more signal;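 also: score pools 667 nm emission and signal to noise measuring lysate protein binding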
[9] = system: Sonic hedgehog protein (Shh); test: Sonic hedgehog microarray binding compounds – biochemical, small-molecule microarray, 635/667 nm fluorescence, primary screen (AID 1151); conditions: 635 nm fluorescence, higher = more signal;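 also: Shh protein binding to compounds spotted on small-molecule microarray slides; score combines spot fluorescence intensity with signal-to-noise across triplicate slides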
[10] = optical density shifts of acrAB sulA E. coli – strain DRC41, OD650, 48 h, E. coli filamentation inducer project, primary screen (AID 1152); conditions: higher = more signal, called active from +8 up or from −8 down;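 also: E. coli MC1000 strain DRC41 lacking acrAB efflux pump and sulA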
[11] = probe aLefty1 binding on compound microarray – biochemical, small-molecule microarray, 635/667 nm fluorescence, primary screen (AID 1153); conditions: higher = more signal;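 also: score merges spot fluorescence with signal-to-noise ratio from the scanned slide images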
[12] = plasmodial surface anion channel blockers, osmotic lysis – cell-based, P. falciparum Indochina, OD700, 1 h, primary screen (AID 1154); conditions: P. falciparum Indochina infected RBC osmotic lysis, higher = more signal, called active from +8 up or from −8 down
[13] = plasmodial surface anion channel blockers, osmotic lysis – cell-based, P. falciparum Indochina, OD700, 2 h, primary screen (AID 1155);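 also: lysis reports solute entry through the parasite surface anion channel PSAC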; conditions: P. falciparum Indochina infected erythrocytes, higher = more signal, called active from +8 up or from −8 down
[14] = changes in parasitized red cell lysis, either direction – P. falciparum Indochina, OD700, 3 h, PSAC antagonist project, primary screen (AID 1156); conditions: P. falciparum-infected erythrocytes, osmotic lysis, higher = more signal, called active from +8 up or from −8 down
[15] = plasmodial surface anion channel blockers, osmotic lysis – cell-based, P. falciparum Indochina, OD700, 18 h, primary screen (AID 1157); conditions: P. falciparum Indochina infected erythrocytes, osmotic lysis OD700, 18 h; higher = more signal, called active from +8 up or from −8 down
[16] = S6 kinase pathway phospho-S6 level changes – cell-based, A549, cytoblot, luminescence, serum-stimulated, primary screen (AID 1158); conditions: 5 h, higher = more signal;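 also: serum-stimulated A549 lung adenocarcinoma cells; signal is phosphorylated S6 detected by cytoblot immunostaining with HRP secondary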
[17] = target: NADPH oxidase 2 (Homo sapiens) (UniProt P04839); test: compounds shifting NOX2 Amplex Red fluorescence – cell-based, HEK293-NOX2, PMA-stimulated, NOX inhibitor project, primary screen (AID 1159); conditions: 45 min, higher = more signal, called active from +8 up or from −8 down; also: test concentration not given here
NADPH oxidase 2 (Homo sapiens), sequence (P04839 whole entry, looked up): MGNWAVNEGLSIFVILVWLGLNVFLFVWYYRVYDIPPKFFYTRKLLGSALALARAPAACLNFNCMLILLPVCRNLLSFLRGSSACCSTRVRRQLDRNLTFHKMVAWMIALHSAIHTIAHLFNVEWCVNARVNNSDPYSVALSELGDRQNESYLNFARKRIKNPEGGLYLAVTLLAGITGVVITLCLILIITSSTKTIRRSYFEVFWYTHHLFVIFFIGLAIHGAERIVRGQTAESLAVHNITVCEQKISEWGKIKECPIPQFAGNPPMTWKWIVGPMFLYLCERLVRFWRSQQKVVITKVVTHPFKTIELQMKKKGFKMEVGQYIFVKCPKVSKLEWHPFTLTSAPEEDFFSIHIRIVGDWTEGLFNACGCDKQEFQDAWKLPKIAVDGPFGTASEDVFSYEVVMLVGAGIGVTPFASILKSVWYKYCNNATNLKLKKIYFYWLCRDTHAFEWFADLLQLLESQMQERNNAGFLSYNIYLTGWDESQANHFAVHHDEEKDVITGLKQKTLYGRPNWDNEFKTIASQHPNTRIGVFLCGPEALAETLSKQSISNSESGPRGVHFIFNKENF

[18] = target: NADPH oxidase 4 (Homo sapiens) (UniProt Q9NPH5); test: compounds shifting NOX4 Amplex Red fluorescence – cell-based, HEK293-NOX4, tetracycline-induced, NOX inhibitor project, primary screen (AID 1160); conditions: HEK293-NOX4, Amplex Red H2O2 fluorescence, 45 min; higher = more signal, called active from +8 up or from −8 down
NADPH oxidase 4 (Homo sapiens), sequence (Q9NPH5 whole entry, looked up): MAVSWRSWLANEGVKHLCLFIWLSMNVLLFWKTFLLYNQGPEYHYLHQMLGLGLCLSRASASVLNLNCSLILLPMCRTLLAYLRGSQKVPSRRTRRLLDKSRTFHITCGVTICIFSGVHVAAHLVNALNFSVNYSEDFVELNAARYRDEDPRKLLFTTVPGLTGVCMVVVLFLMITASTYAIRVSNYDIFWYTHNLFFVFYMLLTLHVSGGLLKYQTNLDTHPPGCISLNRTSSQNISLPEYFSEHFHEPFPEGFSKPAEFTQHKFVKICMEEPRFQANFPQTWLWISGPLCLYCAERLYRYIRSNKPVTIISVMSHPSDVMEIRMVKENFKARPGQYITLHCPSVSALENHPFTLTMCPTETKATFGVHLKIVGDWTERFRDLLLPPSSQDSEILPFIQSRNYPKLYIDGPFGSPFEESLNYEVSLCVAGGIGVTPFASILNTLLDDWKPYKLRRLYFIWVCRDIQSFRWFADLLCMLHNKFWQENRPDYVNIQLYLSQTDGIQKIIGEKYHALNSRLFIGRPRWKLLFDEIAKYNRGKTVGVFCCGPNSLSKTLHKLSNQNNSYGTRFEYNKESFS

[19] = target: NADPH oxidase 5 (Homo sapiens) (UniProt Q96PH1); test: compounds shifting NOX5 Amplex Red fluorescence – cell-based, HEK293-NOX5, NOX inhibitor project, primary screen (AID 1161); conditions: HEK293-NOX5, ionomycin, 45 min, higher = more signal
NADPH oxidase 5 (Homo sapiens), sequence (Q96PH1 whole entry, looked up): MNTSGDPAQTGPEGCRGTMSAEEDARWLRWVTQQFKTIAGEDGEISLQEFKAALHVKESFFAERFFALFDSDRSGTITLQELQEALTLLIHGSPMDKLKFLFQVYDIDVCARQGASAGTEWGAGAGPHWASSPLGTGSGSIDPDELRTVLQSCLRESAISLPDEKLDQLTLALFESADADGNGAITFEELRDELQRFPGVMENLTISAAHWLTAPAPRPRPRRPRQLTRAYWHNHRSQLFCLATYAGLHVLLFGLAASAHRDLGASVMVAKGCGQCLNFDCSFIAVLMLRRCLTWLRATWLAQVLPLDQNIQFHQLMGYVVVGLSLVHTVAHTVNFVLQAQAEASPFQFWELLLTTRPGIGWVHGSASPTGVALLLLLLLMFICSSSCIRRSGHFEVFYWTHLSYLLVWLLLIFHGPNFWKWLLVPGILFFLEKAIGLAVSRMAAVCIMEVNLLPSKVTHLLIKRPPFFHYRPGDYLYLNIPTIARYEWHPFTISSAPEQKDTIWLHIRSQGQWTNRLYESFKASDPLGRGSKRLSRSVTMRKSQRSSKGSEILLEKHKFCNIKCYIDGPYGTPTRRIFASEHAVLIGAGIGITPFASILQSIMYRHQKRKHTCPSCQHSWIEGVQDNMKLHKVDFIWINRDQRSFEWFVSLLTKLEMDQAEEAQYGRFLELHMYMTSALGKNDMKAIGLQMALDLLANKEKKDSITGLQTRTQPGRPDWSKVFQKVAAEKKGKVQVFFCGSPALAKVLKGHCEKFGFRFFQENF

[20] = Pseudomonas biofilm growth suppression – PAO1 strain, BacTiter-Glo luminescence, LB-PBS, primary screen (AID 1144); conditions: P. aeruginosa PAO1 biofilm, 12 h, higher = more signal

| Structure (SMILES) | composite z-score [1] | z-score [2] | z-score [3] | z-score [4] | composite z-score [5] | composite z-score [6] | composite z-score (Torsin-1A (Homo sapiens) [7]) | composite z-score (Torsin-1A (Homo sapiens) [8]) | composite z-score [9] | z-score [10] | composite z-score [11] | z-score [12] | z-score [13] | z-score [14] | z-score [15] | z-score [16] | z-score [17] | z-score [18] | z-score [19] | z-score [20] |
| --- | --- | --- | --- | --- | --- | --- | --- | --- | --- | --- | --- | --- | --- | --- | --- | --- | --- | --- | --- | --- |
| CO[C@@H]1COC(=O)[C@H](Cc2ccccc2)NC(=O)CC=C[C@@H](C)[C@H](OC)COC(=O)[C@@H](C)NC(=O)CC=C[C@H]1C | -0.21 and 0.189 | -0.656 (inactive) and -1.53 (inactive) | 0.345 (inactive) and -0.39 (inactive) | -0.95 (inactive) and -1.65 (inactive) | -0.0436 and -0.304 | -0.0986 and -0.319 | 1.37 and 0.668 | 0.671 and 0.335 | 2.07 and 1.98 | -0.582 (inactive) and 0.887 (inactive) | -0.0536 and -0.425 | -0.712 (inactive) and -0.142 (inactive) | -0.999 (inactive) and -0.463 (inactive) | 0.932 (inactive) and 0.0469 (inactive) | -2.07 (inactive) and -1.44 (inactive) | 0.758 and 0.682 | 0.0254 (inactive) and -0.582 (inactive) | 0.859 (inactive) and 0.551 (inactive) | -0.106 and 0.66 |  |
| O=C(NN=C1C[C@@H](O)[C@@H](O)[C@@H]2[C@@H]3C(=O)N(Cc4ccc5c(c4)OCO5)C(=O)[C@@H]3CC[C@H]12)OCc1ccccc1 | 0.627 | 0.0294 (inactive) | -1.29 (inactive) | 0.383 (inactive) | -0.872 | -0.0245 | 2.05 | 0.392 | -0.858 | 1.2 (inactive) | 0.126 | 37 (active) | 14.8 (active) | 0.833 (inactive) | 1.24 (inactive) | -0.241 | -1.32 (inactive) | 0.0354 (inactive) | 0.664 | 1.54 (inactive) |
| CCOC(=O)C[C@H]1[C@H](OC(=O)c2ccccc2-c2ccccc2)[C@@H](NC(=O)Cc2ccc(OC)cc2)c2cc(OCCCO)ccc2N1C(=O)c1ccc2ccccc2n1 | 0.0561 and 0.261 | -0.319 (inactive) and 0.66 (inactive) | 7.64 (inactive) and -1.13 (inactive) | -0.809 (inactive) and -0.751 (inactive) | 0.241 and 0.27 | 0.0543 and 0.168 | 0.0122 and -0.0425 | 0.19 and 0.686 | 0.207 and 0.3 | 2.19 (inactive) and 1.32 (inactive) | -0.012 and -0.0186 | 3.8 (inactive) and 1.18 (inactive) | 0.674 (inactive) and 0.879 (inactive) | 0.366 (inactive) and -0.295 (inactive) | 0.329 (inactive) and 0.627 (inactive) | 0.661 and 0.0515 | -0.488 (inactive) and 1.54 (inactive) | 0.946 (inactive) and 0.859 (inactive) | 0.365 and 0.0653 | -0.568 (inactive) |
| CCOC(=O)CCN1C(=O)[C@H]2[C@H]3[C@H](O)[C@H](O)CC(=NNC(=O)OCC)[C@@H]3CC[C@H]2C1=O | 0.201 | 0.0243 (inactive) | 0.796 (inactive) | 0.261 (inactive) | -0.283 | -0.0791 | 0.274 | 0.608 | 0.188 | 0.542 (inactive) | -0.193 | -0.48 (inactive) | 0.189 (inactive) | -0.602 (inactive) | -0.0634 (inactive) | -0.494 | -0.489 (inactive) | 0.916 (inactive) | 0.754 | -0.129 (inactive) |
| CN1C(=O)C2CC=C([C@H]3Oc4ccccc4S(=O)(=O)N4CCC[C@@H]34)CC2C1=O (some centres undefined) | -0.0808 and 0.53 | 0.0836 (inactive) and -0.243 (inactive) | -1.32 (inactive) and -0.327 (inactive) | 0.123 (inactive) and 0.707 (inactive) | -0.0329 and -0.212 | -0.0963 and -0.0874 | -0.0871 and -0.296 | 0.075 and -0.165 | -0.306 and -0.272 | -0.92 (inactive) and -0.225 (inactive) | -0.186 and -0.193 | 0.35 (inactive) and 0.829 (inactive) | 0.542 (inactive) and 0.41 (inactive) | -0.0363 (inactive) and 0.15 (inactive) | 0.354 (inactive) and 0.133 (inactive) | -0.395 and -0.53 | 0.514 (inactive) and -0.289 (inactive) | -1.36 (inactive) and -1.47 (inactive) | -1.31 and -1.46 | -0.129 (inactive) and -0.419 (inactive) |
| Cc1ccc(S(=O)(=O)OC[C@@H]2CN3[C@@H](CC[C@@H](C)[C@@H]3c3ccc(Br)cc3)C(=O)O2)cc1 | 0.225 and 0.0286 | 0.0308 (inactive) and -0.565 (inactive) | 0.471 (inactive) and 1.22 (inactive) | 0.599 (inactive) and -0.853 (inactive) | 0.197 and 0.0059 | -0.0736 and 0.0173 | 0.478 and 0.543 | 0.244 and 0.594 | 0.566 and 0.616 | 0.0029 (inactive) and -0.348 (inactive) | -0.134 and -0.144 | 2.52 (inactive) and 4.44 (inactive) | 0.0068 (inactive) and 1.78 (inactive) | -0.414 (inactive) and 0.812 (inactive) | -0.0954 (inactive) and 0.932 (inactive) | -0.834 and 0.119 | 1.24 (inactive) and 0.787 (inactive) | 0.37 (inactive) and -0.0143 (inactive) | 0.0798 and 0.702 | 0.152 (inactive) and -0.0678 (inactive) |
